In PubChem BioAssay AID1851 (National Center for Advancing Translational Sciences (NCATS), 2009):
The whole screen tested about 16,000 compounds, of which about 5,700 (36%) were called active. Not shown: some 24% with an inconclusive outcome. Calls follow the shape of the dose curve; as a rule, active = well fitted curve in the direction sought with a large enough effect; inconclusive = small, poorly fitted or top-dose-only effect, or effect the other way; inactive = no such curve, though single readings can be large or run the other way. The list shows a part of the results.

What follows are molecules tested against Cytochrome P450 1A2 (Homo sapiens) (UniProt P05177) (assay: Cytochrome panel assay with activity outcomes). Details: recombinant CYP, pro-luciferin dealkylation, luminescence, p450-cyp1a2; series mostly up to 57.1 µM.
% is scaled to controls: 0 for no effect and ±100 for the full control effect.

Sequence of Cytochrome P450 1A2 (Homo sapiens) (P05177 whole entry, looked up): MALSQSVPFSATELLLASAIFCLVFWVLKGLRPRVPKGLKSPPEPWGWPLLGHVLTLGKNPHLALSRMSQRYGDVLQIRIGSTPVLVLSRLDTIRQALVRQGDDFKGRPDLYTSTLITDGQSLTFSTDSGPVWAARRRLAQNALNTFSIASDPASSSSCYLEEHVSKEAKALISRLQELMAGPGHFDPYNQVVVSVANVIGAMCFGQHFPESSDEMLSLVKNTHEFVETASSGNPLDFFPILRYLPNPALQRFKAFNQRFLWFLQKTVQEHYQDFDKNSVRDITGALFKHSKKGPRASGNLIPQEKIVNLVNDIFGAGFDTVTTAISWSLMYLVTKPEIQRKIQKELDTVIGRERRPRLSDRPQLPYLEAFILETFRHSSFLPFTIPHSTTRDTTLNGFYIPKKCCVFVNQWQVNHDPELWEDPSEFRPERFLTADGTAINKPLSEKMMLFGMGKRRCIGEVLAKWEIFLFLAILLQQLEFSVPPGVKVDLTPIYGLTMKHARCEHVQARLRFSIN

AC50, active:
COc1cccc(C(=O)n2c(SC)nc3cc4c(cc32)OCCO4)c1 5010 nM, Clc1ccc(C(c2ccc(Cl)cc2)n2cc[n+](C[C@@H](OCc3ccc(Cl)cc3Cl)c3ccc(Cl)cc3Cl)c2)cc1 31600 nM, COC(=O)c1cc(C(=O)c2ccc(Cl)cc2Cl)cn1C 2510 nM, Cc1noc(C)c1-c1nc(NCc2cccs2)c2ccccc2n1 200 nM, COCCNc1nc(-c2ccccc2C(F)(F)F)nc2ccccc12 1260 nM, Clc1ccc(-c2csc(N3CCC(c4ccccc4)C3)n2)cc1 (stereo not given) 3550 nM, CCOc1cccc(OCCCNCCCOC)c1 8910 nM, CNc1ncnc2ccc(-c3cccc(NS(C)(=O)=O)c3)cc12 316 nM, CC(C)c1ccc2c(c1)C(c1ccc(N3CCOCC3)cc1)=NNC(c1cccs1)=N2 3160 nM, CC1=C(C)/C(=N\OC(=O)/C=C/c2ccccc2)C=CC1=O 14100 nM, Cc1ccc2nc(SCC(=O)c3ccc4c(c3)OCO4)[nH]c2c1 1000 nM, Cc1ccc2nc(SCC(=O)Nc3nnc(SCC(N)=O)s3)[nH]c2c1 14100 nM, CCOC(=O)NC(=O)CSc1nc2ccc(OCC)cc2[nH]1 2510 nM, COc1ccc2nc(SCC(=O)Nc3ccc4c(c3)OCCO4)[nH]c2c1 5620 nM, COc1ccc2nc(SCC(=O)c3ccco3)[nH]c2c1 7080 nM, O=C(N/N=C\c1ccc2c(c1)CCC2)c1ccccc1O 2000 nM, CCN(CC)c1nc2ccccc2[nH]1 15800 nM, CCOC(=O)c1c(C)oc2c1cc(O)c1ccccc12 63.1 nM, CCOC(=O)c1c(C)oc2c1c(C=NC1CCS(=O)(=O)C1)c(O)c1ccccc12 (stereo not given) 1260 nM, CCCCCOC(=O)c1c(N)n(CCOC)c2nc3ccccc3nc12 1000 nM, C=C(C)C1Cc2nc(N)nc(C)c2C1 (stereo not given) 3160 nM

AC50, inactive:
CCOC(=O)Cn1nc(C)n(-c2ccc(C)cc2)c1=O, C=CCn1c(SCC(=O)Nc2c(C)n(C)n(-c3ccccc3)c2=O)nc2sc(C)c(-c3ccccc3)c2c1=O, Cc1cccc(C(=O)NC(=S)N2CCN(C)CC2)c1, CCCC(CCC)C(=O)NNc1cc(=O)c2c(=O)n(C)c(=O)n(C)c2[nH]1, CN(C)CC[C@@H](c1ccccc1)c1ccccn1, O=[N+]([O-])C(/C=C(\Cl)[N+](=O)[O-])=C1N(Cc2ccc(Cl)nc2)CCN1Cc1ccc(Cl)nc1, CN1CCCC[C@@H]1CCN1c2ccccc2Sc2ccc(S(C)=O)cc21 (stereo not given in full), Cc1ccc(CNC(=O)CCNS(=O)(=O)c2ccc3c(c2)c(=O)n(C)c(=O)n3C)cc1, CCOc1ccc(N2C(=O)CN=C2Nc2ccccc2Cl)cc1, Cc1cc(NC(=O)CCC(=O)N(CC2CCCO2)C(C(=O)NC2CCCC2)c2cccnc2)no1 (stereo not given), CN(C)c1ncc2nc(-c3cc(F)cc(F)c3)c(=O)n(CCc3ccccc3)c2n1, CN1CCN(CCCNC(=O)C2CCN(c3nnc(-n4cccc4)s3)CC2)CC1, O=C(c1cccc(F)c1)N1CCC2(CC1)CN(Cc1ccccc1)C2, COc1ccc(CC(=O)N2CCN(c3ccc(C4=NNC(=O)CC4C)cc3)CC2)cc1 (stereo not given), COC(=O)c1ccc(Cl)c(NC(=O)c2ccc(-c3ccccc3)cc2)c1

activity, negative = inhibition, inactive:
S=C1SCN(C2CCCCCCCCCCC2)CN1C1CCCCCCCCCCC1 -14.7% [at 2.29 µM], NC(=O)c1csc(-c2ccc(CO)o2)n1 -13.1% [at 11.4 µM], CC(=O)OC[C@@H]1O[C@H](C/C=N\O[C@@H](C)CN2CCCCc3nc(C)c(C)cc32)C=C[C@@H]1OC(C)=O -2.17% [at 11.4 µM], Cc1cc2c(nc1C)CCCCN2C[C@H](C)O/N=C\[C@@H](C)[C@H](OCc1ccccc1)C(C)C -17.4% [at 11.4 µM], CN(C)CCO[C@@H](c1ccc(Cl)cc1)c1ccccn1 -0.205% [at 25.6 µM], CC(=O)Nc1c(I)c(C(=O)N[C@H]2[C@@H](O)[C@H](O)[C@H](CO)O[C@@H]2O)c(I)c(N(C)C(C)=O)c1I -14.8% [at 25.6 µM], NCCSS(=O)(=O)CCN -17.1% [at 2.29 µM], O=C(O)C[C@H](NC(=O)CP(=O)(O)O)C(=O)O.[NH-][C@@H]1CCCC[C@@H]1[NH-].[Pt] -15.5% [at 11.4 µM], NNC(=O)c1ccc[n+](CCc2ccccc2)c1 -20.6% [at 11.4 µM]
